Experimental data: ChEMBL document CHEMBL2218924, “A broad activity screen in support of a chemogenomic map for kinase signalling research and drug discovery” (Biochem J, 2013); call rule not given here

Tests used:
[1] = target: T1, Ephrin type-B receptor 1 (Homo sapiens) (UniProt P54762); details: at 10 µM
T1 sequence (whole entry): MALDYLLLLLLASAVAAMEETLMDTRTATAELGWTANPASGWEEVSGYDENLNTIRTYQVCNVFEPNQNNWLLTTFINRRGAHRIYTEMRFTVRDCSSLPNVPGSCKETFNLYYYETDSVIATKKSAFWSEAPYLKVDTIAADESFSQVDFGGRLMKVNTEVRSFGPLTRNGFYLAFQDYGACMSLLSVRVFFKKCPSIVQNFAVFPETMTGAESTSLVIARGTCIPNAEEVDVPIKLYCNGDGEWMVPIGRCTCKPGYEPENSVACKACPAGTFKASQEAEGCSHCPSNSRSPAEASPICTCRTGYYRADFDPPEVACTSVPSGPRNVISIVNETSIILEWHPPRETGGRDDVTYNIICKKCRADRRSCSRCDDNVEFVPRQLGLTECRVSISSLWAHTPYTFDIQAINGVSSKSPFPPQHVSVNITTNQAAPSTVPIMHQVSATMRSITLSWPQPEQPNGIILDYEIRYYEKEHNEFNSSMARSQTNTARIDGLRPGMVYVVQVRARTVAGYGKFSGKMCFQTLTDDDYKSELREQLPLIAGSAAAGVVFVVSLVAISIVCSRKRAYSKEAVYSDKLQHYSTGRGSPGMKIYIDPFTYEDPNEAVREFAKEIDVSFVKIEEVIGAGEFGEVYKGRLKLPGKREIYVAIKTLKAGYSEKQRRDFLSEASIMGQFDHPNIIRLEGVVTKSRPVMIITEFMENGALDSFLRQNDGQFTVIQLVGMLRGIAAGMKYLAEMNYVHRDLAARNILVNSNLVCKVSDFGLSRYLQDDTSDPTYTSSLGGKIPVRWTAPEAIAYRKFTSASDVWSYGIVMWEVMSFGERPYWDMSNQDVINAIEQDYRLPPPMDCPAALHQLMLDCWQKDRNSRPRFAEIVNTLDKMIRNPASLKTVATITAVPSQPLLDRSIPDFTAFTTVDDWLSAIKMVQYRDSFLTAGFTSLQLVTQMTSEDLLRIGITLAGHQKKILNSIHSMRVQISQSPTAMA

[2] = target: T2, Ephrin type-B receptor 2 (Homo sapiens) (UniProt P29323); details: at 1 µM
T2 sequence (whole entry): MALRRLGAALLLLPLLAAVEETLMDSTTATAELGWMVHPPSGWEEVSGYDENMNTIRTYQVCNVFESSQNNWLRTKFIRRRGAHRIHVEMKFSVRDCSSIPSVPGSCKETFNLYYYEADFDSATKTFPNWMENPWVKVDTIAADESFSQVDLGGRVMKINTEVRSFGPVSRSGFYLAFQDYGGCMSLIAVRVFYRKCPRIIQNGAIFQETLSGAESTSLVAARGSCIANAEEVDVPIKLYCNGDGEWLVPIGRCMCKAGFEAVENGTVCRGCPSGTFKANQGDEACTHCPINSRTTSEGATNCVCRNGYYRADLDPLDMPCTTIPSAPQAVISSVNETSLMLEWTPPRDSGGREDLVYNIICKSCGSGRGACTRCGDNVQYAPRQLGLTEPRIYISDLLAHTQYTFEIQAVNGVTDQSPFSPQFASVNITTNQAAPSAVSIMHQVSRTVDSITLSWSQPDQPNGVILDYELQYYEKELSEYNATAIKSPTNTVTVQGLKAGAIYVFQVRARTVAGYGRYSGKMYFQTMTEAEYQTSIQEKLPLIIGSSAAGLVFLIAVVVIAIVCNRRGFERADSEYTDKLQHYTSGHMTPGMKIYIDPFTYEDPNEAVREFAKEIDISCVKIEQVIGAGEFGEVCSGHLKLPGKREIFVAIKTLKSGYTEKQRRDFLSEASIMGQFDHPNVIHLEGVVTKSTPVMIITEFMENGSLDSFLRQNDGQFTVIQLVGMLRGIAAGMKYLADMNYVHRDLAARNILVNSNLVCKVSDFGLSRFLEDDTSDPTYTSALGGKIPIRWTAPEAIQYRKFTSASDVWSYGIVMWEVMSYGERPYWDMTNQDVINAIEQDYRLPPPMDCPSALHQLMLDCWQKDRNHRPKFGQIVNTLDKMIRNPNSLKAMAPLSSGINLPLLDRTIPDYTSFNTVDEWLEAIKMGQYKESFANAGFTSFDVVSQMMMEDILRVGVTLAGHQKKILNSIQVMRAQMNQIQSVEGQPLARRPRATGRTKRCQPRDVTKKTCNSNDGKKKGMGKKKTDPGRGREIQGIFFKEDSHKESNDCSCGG

[3] = target: T2, Ephrin type-B receptor 2 (Homo sapiens); details: at 10 µM
[4] = target: T3, Ephrin type-B receptor 3 (Homo sapiens) (UniProt P54753); details: at 1 µM
T3 sequence (whole entry): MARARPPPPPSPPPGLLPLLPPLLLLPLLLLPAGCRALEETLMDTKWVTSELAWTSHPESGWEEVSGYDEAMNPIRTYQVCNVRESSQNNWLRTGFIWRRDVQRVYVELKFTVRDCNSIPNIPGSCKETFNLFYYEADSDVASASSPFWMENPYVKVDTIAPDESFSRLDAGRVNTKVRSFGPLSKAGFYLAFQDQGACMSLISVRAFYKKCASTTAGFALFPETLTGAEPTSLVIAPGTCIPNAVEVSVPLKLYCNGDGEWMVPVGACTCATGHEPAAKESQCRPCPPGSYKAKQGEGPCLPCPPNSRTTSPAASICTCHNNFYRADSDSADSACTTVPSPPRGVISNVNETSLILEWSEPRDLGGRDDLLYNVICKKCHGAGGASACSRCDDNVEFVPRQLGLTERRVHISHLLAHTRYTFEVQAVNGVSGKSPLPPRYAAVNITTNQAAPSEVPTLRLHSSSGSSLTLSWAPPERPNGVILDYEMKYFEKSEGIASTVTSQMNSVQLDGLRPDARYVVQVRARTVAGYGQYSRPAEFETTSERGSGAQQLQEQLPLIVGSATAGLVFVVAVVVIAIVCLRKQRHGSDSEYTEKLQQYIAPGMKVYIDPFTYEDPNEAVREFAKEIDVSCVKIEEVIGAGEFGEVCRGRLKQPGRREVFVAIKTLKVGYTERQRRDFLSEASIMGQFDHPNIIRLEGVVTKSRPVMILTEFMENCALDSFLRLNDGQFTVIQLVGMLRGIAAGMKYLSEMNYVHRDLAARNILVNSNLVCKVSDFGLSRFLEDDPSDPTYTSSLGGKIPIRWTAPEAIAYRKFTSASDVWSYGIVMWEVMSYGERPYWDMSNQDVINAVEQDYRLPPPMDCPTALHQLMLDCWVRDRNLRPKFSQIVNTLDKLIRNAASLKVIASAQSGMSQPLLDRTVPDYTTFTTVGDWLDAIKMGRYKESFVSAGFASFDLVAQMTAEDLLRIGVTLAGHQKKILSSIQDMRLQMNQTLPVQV

[5] = target: T3, Ephrin type-B receptor 3 (Homo sapiens); details: at 10 µM
[6] = target: T4, Ephrin type-B receptor 4 (Homo sapiens) (UniProt P54760); details: at 1 µM
T4 sequence (whole entry): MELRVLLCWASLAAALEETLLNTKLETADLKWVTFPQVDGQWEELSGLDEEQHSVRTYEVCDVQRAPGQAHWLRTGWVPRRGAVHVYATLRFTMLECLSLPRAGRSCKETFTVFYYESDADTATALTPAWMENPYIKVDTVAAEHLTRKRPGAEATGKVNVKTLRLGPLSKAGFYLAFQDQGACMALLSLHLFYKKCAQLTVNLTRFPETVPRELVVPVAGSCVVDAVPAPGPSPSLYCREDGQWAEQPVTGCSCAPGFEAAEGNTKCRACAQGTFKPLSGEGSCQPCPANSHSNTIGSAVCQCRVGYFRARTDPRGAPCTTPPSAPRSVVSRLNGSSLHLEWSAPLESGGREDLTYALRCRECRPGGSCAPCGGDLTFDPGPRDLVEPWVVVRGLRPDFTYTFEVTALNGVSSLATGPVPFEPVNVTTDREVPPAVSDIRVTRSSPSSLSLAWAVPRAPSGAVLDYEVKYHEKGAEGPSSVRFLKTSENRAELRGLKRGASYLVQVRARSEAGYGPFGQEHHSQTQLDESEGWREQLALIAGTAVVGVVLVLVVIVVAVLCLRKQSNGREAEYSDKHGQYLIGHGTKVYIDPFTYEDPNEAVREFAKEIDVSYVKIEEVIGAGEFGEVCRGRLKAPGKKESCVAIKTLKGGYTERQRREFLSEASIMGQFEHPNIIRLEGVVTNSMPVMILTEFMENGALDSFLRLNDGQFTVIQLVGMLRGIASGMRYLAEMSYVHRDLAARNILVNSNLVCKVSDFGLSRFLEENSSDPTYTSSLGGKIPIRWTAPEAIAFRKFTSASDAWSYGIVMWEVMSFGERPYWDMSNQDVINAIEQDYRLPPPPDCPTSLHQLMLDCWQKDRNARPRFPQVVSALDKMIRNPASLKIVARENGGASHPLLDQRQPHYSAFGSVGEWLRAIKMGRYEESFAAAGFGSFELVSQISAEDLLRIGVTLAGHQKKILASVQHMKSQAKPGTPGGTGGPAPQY

[7] = target: T4, Ephrin type-B receptor 4 (Homo sapiens); details: at 10 µM
[8] = target: Receptor tyrosine-protein kinase erbB-4 (Homo sapiens) (UniProt Q15303); details: at 1 µM
[9] = target: Receptor tyrosine-protein kinase erbB-4 (Homo sapiens) (UniProt Q15303); details: at 10 µM
[10] = target: Focal adhesion kinase 1 (Homo sapiens) (UniProt Q05397); details: at 1 µM
Focal adhesion kinase 1 (Homo sapiens), sequence (Q05397 2-1052 limits assumed): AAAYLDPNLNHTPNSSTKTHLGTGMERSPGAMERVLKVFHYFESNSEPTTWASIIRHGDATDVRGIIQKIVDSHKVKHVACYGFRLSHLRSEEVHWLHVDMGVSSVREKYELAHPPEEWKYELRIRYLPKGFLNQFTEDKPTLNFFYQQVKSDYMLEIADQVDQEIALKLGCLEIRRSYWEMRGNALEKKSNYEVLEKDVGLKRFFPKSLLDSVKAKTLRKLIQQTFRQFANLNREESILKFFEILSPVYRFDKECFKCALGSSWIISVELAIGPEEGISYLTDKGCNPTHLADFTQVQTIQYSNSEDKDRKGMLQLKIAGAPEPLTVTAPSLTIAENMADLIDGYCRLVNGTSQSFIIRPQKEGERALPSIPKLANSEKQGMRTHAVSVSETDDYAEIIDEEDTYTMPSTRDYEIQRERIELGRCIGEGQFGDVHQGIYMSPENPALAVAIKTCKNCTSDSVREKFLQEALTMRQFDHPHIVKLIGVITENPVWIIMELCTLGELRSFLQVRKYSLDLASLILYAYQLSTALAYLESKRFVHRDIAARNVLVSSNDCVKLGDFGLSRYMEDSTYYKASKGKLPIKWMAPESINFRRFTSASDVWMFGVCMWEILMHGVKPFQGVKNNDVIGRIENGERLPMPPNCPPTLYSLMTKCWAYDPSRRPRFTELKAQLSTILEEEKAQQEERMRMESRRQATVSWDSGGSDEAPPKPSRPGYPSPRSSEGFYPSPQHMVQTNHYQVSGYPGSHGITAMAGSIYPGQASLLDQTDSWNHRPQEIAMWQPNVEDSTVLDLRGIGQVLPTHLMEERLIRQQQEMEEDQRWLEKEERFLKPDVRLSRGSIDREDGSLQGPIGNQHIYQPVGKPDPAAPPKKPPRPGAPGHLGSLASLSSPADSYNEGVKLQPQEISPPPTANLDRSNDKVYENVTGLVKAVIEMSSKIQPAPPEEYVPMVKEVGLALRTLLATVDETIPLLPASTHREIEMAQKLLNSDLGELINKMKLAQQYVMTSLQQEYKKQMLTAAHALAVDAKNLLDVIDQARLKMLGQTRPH

Receptor tyrosine-protein kinase erbB-4 (Homo sapiens), sequence (Q15303 whole entry): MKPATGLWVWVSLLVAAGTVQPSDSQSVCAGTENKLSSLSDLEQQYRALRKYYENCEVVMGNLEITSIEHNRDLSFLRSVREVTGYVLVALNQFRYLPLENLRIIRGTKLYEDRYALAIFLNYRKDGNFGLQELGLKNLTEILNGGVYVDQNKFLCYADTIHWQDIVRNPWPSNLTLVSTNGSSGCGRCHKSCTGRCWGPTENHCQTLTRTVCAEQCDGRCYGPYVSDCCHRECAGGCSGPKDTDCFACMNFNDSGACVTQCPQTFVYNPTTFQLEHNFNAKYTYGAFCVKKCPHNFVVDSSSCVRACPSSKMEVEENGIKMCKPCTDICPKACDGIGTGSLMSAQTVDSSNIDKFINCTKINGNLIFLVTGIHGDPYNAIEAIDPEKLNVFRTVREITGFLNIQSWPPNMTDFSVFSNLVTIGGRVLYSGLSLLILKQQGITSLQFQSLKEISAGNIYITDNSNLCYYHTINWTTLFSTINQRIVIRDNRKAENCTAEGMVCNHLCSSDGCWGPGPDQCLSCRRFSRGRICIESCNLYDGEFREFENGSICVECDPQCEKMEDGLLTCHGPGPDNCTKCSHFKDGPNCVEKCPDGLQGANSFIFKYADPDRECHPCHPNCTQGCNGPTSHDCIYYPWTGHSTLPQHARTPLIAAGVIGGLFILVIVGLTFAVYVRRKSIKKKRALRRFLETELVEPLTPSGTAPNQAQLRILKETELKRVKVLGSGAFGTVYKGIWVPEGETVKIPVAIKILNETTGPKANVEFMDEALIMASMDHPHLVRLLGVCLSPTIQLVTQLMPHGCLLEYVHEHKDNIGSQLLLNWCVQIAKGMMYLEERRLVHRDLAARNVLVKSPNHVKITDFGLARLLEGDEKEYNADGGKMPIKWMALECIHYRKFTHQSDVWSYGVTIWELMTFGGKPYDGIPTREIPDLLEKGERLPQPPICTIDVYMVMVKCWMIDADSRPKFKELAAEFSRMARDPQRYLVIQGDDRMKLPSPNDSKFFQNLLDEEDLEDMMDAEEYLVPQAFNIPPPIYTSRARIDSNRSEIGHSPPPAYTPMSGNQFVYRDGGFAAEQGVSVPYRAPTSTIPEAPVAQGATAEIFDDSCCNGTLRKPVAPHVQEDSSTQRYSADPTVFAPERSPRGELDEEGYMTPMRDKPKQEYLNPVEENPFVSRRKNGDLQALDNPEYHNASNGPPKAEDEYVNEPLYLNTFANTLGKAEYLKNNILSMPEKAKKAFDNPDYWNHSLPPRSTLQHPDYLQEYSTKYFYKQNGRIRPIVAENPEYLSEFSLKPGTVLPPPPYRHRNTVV

## COc1cc2ncnc(Nc3ccc(Oc4ccccc4)cc3)c2cc1OC
[1]
  residual activity: 107%
[2]
  residual activity: 115%
[3]
  residual activity: 109%
[4]
  residual activity: 120% (inactive)
[5]
  residual activity: 93%
[6]
  residual activity: 106%
[7]
  residual activity: 138%
[8]
  residual activity: -3%
[9]
  residual activity: -5%
[10]
  residual activity: 72%
